Assay outcomes: PubChem, several laboratories
DAX1 inh-1 = DAX1 (NR0B1) inhibition, primary screen; HEK293T StAR-luciferase reporter, SF-1/DAX-1 repression relief; inhibition, % at 6.8 µM; 370,000 compounds, 1.1% hits;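 active means inhibition above the mean over all tested compounds plus 3 SD, cut at about 3.6% in these data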;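 further: higher inhibition means more luminescence from relief of DAX-1 repression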
ssDAF-12 act = S. stercoralis DAF-12 activation, primary screen; HEK293 ssDAF-12/GRIP1 lit1-tk-luc reporter, luminescence; % of 3 µM dafachronic acid response; activation, % at 6.8 µM; 370,000 compounds, 1% hits; AID 652126;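 active means activation above the mean over all tested compounds plus 3 SD, cut at about 0.9% in these data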
DAX1 inh-2 = inhibitors of human orphan nuclear receptor DAX1 (NR0B1); P51843; HEK293 Gal4-DAX1 luciferase reporter, luminescence; inhibition, % at 6.75 µM; AID 504766; 340,000 compounds, 0.99% hits;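 active means inhibition above the mean over all tested compounds plus 3 SD, cut at about 4.2% in these data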;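 further: inhibition shows as a rise in luminescence from relieved DAX1 repression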
Target sequence (P51843 207-470 limits assumed): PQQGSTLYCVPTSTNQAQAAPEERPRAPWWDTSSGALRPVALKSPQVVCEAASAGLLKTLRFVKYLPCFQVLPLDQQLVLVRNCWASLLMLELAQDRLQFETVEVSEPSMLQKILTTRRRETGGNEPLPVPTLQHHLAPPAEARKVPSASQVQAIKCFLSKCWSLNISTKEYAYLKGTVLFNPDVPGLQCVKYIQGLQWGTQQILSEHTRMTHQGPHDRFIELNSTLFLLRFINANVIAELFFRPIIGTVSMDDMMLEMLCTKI
hgDAF12 agonist = hgDAF-12 agonism, primary luciferase screen | HEK293 GAL4-hgDAF12 UAS-luciferase reporter, agonist luminescence; normalized to butyrate control | 370,000 compounds, 1.8% hits | activation, % at 6.8 µM;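 active means activation above a cutoff set at the mean of all screened compounds plus 3 SD, cut at about 10% in these data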
Rev-erbA mod = Rev-erb alpha (human) modulation | Rev-erbα–FITC-DNA binding, fluorescence polarization, 90 min | activity, % at 10 µM | 370,000 compounds, 0.79% hits;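 active means activity above about 14%, limit read from the data; passing the limit was not always enough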
hcDAF12 agonist = activates DAF-12 receptor from parasite H. contortus. 370,000 compounds, 1.4% hits. activation, % at 6.8 µM. HEK293 hcDAF-12 lit1-tk-luc reporter, luminescence; 0% DMSO, 100% Δ7-dafachronic acid;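 active means activation above the mean of all tested compounds plus 3 SD, cut at about 5.5% in these data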
DAX1 conf = NR0B1 (human) inhibition, confirmation | shares compounds with DAX1 inh-1 | HEK293T StAR-promoter luciferase reporter, SF-1/DAX-1 repression | inhibition, % at 6.8 µM | 2,400 compounds, 87% hits | AID 652134;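 active means inhibition above the average of every tested compound plus 3 SD, cut at about 3.8% in these data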;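 further: active compounds raise luminescence by relieving repression of the StAR reporter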
SF1 mutant ctr = nonselective inhibitor or artifact in SF-1 mutant DAX1 counter-screen | shares compounds with DAX1 inh-1 | HEK293 StAR-luciferase, SF-1 AF2 mutant, luminescence | inhibition, % at 6.8 µM | 2,400 compounds, 78% hits;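 active means inhibition above the mean of all tested compounds plus 3 SD, cut at about 3% in these data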
Of the large screens only hits and unclear results are named; the others gave an inactive call (follow-up assays come after a bar, where shown). Sampled rows, rich in hits. Any-hit rate of the full collection: about 4.8%.

COc1ccc(-c2cc(NC=O)c3ncc(-c4cc(OC)c(OC)c(OC)c4)n3c2)cc1	DAX1 inh-1 4.6 (no result: DAX1 inh-2) | DAX1 conf 4.0 | SF1 mutant ctr inactive
O=C(O)c1cc(/C=C/c2ccc(N3CCOCC3)cc2)nc2ccccc12	DAX1 inh-1 5.5 | DAX1 conf 7.2 | SF1 mutant ctr inactive
CC1(Cc2ccc(C(F)(F)F)o2)C(=O)Nc2cc(-c3ccc(F)cc3F)ccc21 (stereo not given)	none (no result: DAX1 inh-2)
COc1cc(C)ccc1OCC(=O)Nc1ccc2c(c1)OCO2	DAX1 inh-1 6.2 | DAX1 conf 7.7 | SF1 mutant ctr 6.3
C/C(=N\NC(=O)c1cccc(C)c1O)c1ccc(NC(=O)Cc2ccccc2)cc1	DAX1 inh-1 6.0, hcDAF12 agonist 6.5 | DAX1 conf 4.8 | SF1 mutant ctr 3.8
C[C@@H]1[C@@H](c2ccccc2)OC(O)([C@H](Cc2ccccc2)NC(=O)OC(C)(C)C)CN1C (stereo not given in full)	none (no result: DAX1 inh-1, DAX1 inh-2)
O=C(COC(=O)c1ccc(O)cc1O)c1ccc(Cl)cc1	DAX1 inh-1 5.8 | DAX1 conf 5.4 | SF1 mutant ctr inactive
CCCC(=O)Nc1ccc2oc(-c3ccc(OC)c(Br)c3)nc2c1	none
COc1ccc(C(=O)CCNc2cccc(Cl)c2)cc1	none
CCOC(=O)c1c(NC(=O)CSc2nnc(-c3ccc(C)cc3)o2)sc(C(C)=O)c1C	none
O=C(CSc1nnc(NC(=O)c2ccccc2F)s1)NCc1ccco1	DAX1 inh-1 6.3 | DAX1 conf 5.9 | SF1 mutant ctr 6.4
COC(=O)C1CCC(CNC(=O)C(Cc2ccc3c(c2)OCO3)NC(C)=O)CC1 (stereo not given)	none (no result: DAX1 inh-2)
C(=NNc1ccc2ccccc2n1)c1ccccn1	DAX1 inh-1 4.8, hgDAF12 agonist 11, hcDAF12 agonist 5.9 (no result: DAX1 inh-2) | DAX1 conf inactive | SF1 mutant ctr inactive
COc1ccc(C(=O)Nc2nnc(SCC(=O)NCc3ccco3)s2)c(OC)c1	DAX1 inh-1 5.0 | DAX1 conf 5.5 | SF1 mutant ctr inactive
O=C(Nc1ccccc1)C(=O)Nc1ccc2c(c1)N(C(=O)C1CC1)CCC2	DAX1 inh-1 6.0, hgDAF12 agonist 11 | DAX1 conf 4.1 | SF1 mutant ctr inactive
COC(=O)CSc1nc(-c2cccs2)ccc1C#N	DAX1 inh-1 5.9, ssDAF-12 act 1.8, hgDAF12 agonist 12, hcDAF12 agonist 6.5 | DAX1 conf 9.9 | SF1 mutant ctr 8.2
Cc1ccc2nc(-c3ccc(Cl)cc3)c(Cc3ccccn3)n2c1	DAX1 inh-1 6.7, hgDAF12 agonist 11 (no result: DAX1 inh-2) | DAX1 conf 14 | SF1 mutant ctr 4.5
Cc1ccc(Cc2c(-c3ccc(F)cc3)nc3ccc(Br)cn23)cc1	none (no result: DAX1 inh-2)
Cc1ccc(NC(=O)CCc2c(C)nn(-c3ccc(N4CCCCC4)nn3)c2C)cc1F	DAX1 inh-1 10, hgDAF12 agonist 11 | DAX1 conf 8.2 | SF1 mutant ctr 4.0
CC(C)(C)OC(=O)NC1CCN(c2nc(-c3ccc(Br)cc3)cs2)CC1	none (no result: DAX1 inh-1, DAX1 inh-2)
O=C(CSc1nnc(-c2ccccc2Cl)o1)Nc1ccccn1	DAX1 inh-1 6.1, hgDAF12 agonist 11 | DAX1 conf 17 | SF1 mutant ctr 6.7
Cc1c(CC(=O)N[C@@H](C)C(=O)O)c(=O)oc2cc3c(cc12)CCC(C)(C)O3	none
COc1ccccc1Cn1c(=S)[nH]c2ccc(F)cc2c1=O	none
COc1cccc(-c2nnc(-c3ccc4ccccc4c3)o2)c1	DAX1 inh-1 5.5 | DAX1 conf 15 | SF1 mutant ctr 6.1
O=C(N/N=C\c1cccs1)c1ccccc1-n1cccc1	none
Cc1ccc(NC(=O)COc2ccc3c(c2)OCO3)c(Cl)c1	DAX1 inh-1 5.0, hgDAF12 agonist 13 | DAX1 conf 9.2 | SF1 mutant ctr 4.3
CC(C)(C)c1nnc(NC(=O)COc2ccc3c(c2)OCO3)s1	DAX1 inh-1 7.9 | DAX1 conf 9.1 | SF1 mutant ctr 7.2
CCC(=O)C1CCCN(C(=O)CCc2nnc(-c3ccc(C(C)=O)s3)o2)C1 (stereo not given)	DAX1 inh-1 5.3, hcDAF12 agonist 6.0 | DAX1 conf 6.8 | SF1 mutant ctr 4.8
CCc1noc(C)c1C(=O)Nc1nc2c(C)cccc2s1	none
Cc1ccc(/C=N\NC(=O)c2ccc3c(c2)OCO3)o1	DAX1 inh-1 5.2 | DAX1 conf inactive | SF1 mutant ctr 2.9
Cc1ccc2nc(-c3cccc(Br)c3)c(Cc3ccccc3C(F)(F)F)n2c1	DAX1 inh-1 5.1 (no result: DAX1 inh-2) | DAX1 conf 4.0 | SF1 mutant ctr 4.2
COC(=O)[C@]12C[C@H](CC(=O)N3CCN(C(=O)C4CC4)CC3)C(=O)N(Cc3cccc4ccccc34)C1=C[C@H](COCc1ccccc1)O[C@@H]2C	none (no result: DAX1 inh-2)
CS(=O)(=O)c1ccc2nc(NC(=O)c3ccc(=O)[nH]c3)sc2c1	none
COc1ccc(-c2cc(NC=O)c3ncc(-c4ccc(OC)c(OC)c4)n3c2)c(OC)c1	DAX1 inh-1 6.5 (no result: DAX1 inh-2) | DAX1 conf 12 | SF1 mutant ctr inactive
O=C(c1ccc(F)cc1)n1ccc(-c2cnc(-c3ccccc3)s2)n1	DAX1 inh-1 5.0, ssDAF-12 act 0.9, hgDAF12 agonist 13, hcDAF12 agonist 5.9 | DAX1 conf 13 | SF1 mutant ctr 5.5
COC(=O)[C@H]1C[C@@]2(Oc3ccc(Br)cc3)c3ccccc3N(C(=O)OC(C)(C)C)[C@H]2N1C(=O)OC(C)(C)C	none (no result: DAX1 inh-2)
Cc1csc(NC(=O)CCCc2cccs2)n1	none
O=C(O)/C=C/c1cnn(-c2ccccc2)c1	DAX1 inh-1 5.0 | DAX1 conf 7.3 | SF1 mutant ctr 3.5
Cc1ccc2nc(-c3cccc(Br)c3)c(Cc3ccccn3)n2c1	DAX1 inh-1 5.1, ssDAF-12 act 1.1 (no result: DAX1 inh-2) | DAX1 conf 7.8 | SF1 mutant ctr 5.0
COCC(=O)Nc1cc(C(=O)NCCc2ccccc2)ccc1Cl	DAX1 inh-1 5.7, hcDAF12 agonist 5.8 | DAX1 conf 9.3 | SF1 mutant ctr 3.3
Nc1nnc2cc(Br)ccc2n1	none
COc1ccccc1C(=O)Nc1nnc(SCC(=O)NCC2CCCO2)s1 (stereo not given)	DAX1 inh-1 10, hgDAF12 agonist 11 | DAX1 conf 9.6 | SF1 mutant ctr 9.2
CCOc1c(Cl)cc(C(=O)Nc2cccc(C(=O)O)c2)cc1Cl	DAX1 inh-1 7.6 | DAX1 conf 6.5 | SF1 mutant ctr 4.6
Cc1noc(C)c1NC(=O)N(C)C[C@H]1OCc2cn(nn2)CCCC(=O)N([C@H](C)CO)C[C@@H]1C	none (no result: DAX1 inh-2)
COc1ccc(-n2ncc3c(N4CCC(C)CC4)ncnc32)cc1	DAX1 inh-1 6.6, hgDAF12 agonist 10, hcDAF12 agonist 6.5 | DAX1 conf 12 | SF1 mutant ctr 4.5
